Experimental data published in the supplement of paper PMC6555819.

Columns and labels:
Test in all cases: PBM binding z-score (relative to random genomic background probes); higher = stronger binding; sequences stand for … in GC…GCGATTGACAGCGTAGAATGAAGG
[1] = test system: FXR:RXRa (NR concentration 270 nM, RXRa partner concentration 90 nM)
In short: (§1)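 Each nuclear receptor dimer, without ligand, was incubated for 1 h on custom Agilent 4×180K protein-binding microarrays. Binding was detected with antibodies against each partner (one per run), and scanned fluorescence was regression-normalized. The binding z-scores are referenced to random human genomic background probes.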

[2] = test system: LXRa:RXRa (NR concentration 270 nM, RXRa partner concentration 90 nM)
In short: as §1

[3] = test system: LXRa homodimer (NR concentration 270 nM)
In short: as §1

[4] = test system: LXRb:RXRa (NR concentration 270 nM, RXRa partner concentration 90 nM)
In short: as §1

[5] = test system: LXRb homodimer (NR concentration 270 nM)
In short: as §1

[6] = test system: PPARa:RXRa (NR concentration 270 nM, RXRa partner concentration 90 nM)
In short: as §1

[7] = test system: PPARg:RXRa (NR concentration 180 nM, RXRa partner concentration 90 nM)
In short: as §1

[8] = test system: PPARg:RXRa 270nM:90nM, anti-RXR (NR concentration 270 nM, RXRa partner concentration 90 nM)
In short: as §1

[9] = test system: PPARg:RXRa 30nM:10nM, anti-RXR (NR concentration 30 nM, RXRa partner concentration 10 nM)
In short: as §1

[10] = test system: PPARg:RXRa 90nM:30nM, anti-RXR (NR concentration 90 nM, RXRa partner concentration 30 nM)
In short: as §1

[11] = test system: PPARg:RXRa DBDmut IVT, anti-RXR (DBD mutation: RXRa K156A/R161A, NR concentration 270 nM, RXRa partner concentration 90 nM)
In short: as §1

[12] = test system: PPARg:RXRa IVT, anti-PPARg (NR concentration 270 nM, RXRa partner concentration 90 nM)
In short: as §1

[13] = test system: PPARg DBDmut:RXRa IVT, anti-PPARg (DBD mutation: PPARg1 K132A/R137A, NR concentration 270 nM, RXRa partner concentration 90 nM)
In short: as §1

[14] = test system: PPARg DBDmut IVT, anti-PPARg (DBD mutation: PPARg1 K132A/R137A, NR concentration 270 nM)
In short: as §1

[15] = test system: PPARg homodimer (NR concentration 180 nM)
In short: as §1

[16] = test system: PXR:RXRa (NR concentration 270 nM, RXRa partner concentration 90 nM)
In short: as §1

[17] = test system: PXR homodimer (NR concentration 270 nM)
In short: as §1

[18] = test system: RARa:RXR (NR concentration 270 nM, RXRa partner concentration 90 nM)
In short: as §1

[19] = test system: RARa homodimer (NR concentration 270 nM)
In short: as §1

[20] = test system: RARb:RXRa (NR concentration 270 nM, RXRa partner concentration 90 nM)
In short: as §1

| Sequence | PBM binding z-score [1] | PBM binding z-score [2] | PBM binding z-score [3] | PBM binding z-score [4] | PBM binding z-score [5] | PBM binding z-score [6] | PBM binding z-score [7] | PBM binding z-score [8] | PBM binding z-score [9] | PBM binding z-score [10] | PBM binding z-score [11] | PBM binding z-score [12] | PBM binding z-score [13] | PBM binding z-score [14] | PBM binding z-score [15] | PBM binding z-score [16] | PBM binding z-score [17] | PBM binding z-score [18] | PBM binding z-score [19] | PBM binding z-score [20] |
| --- | --- | --- | --- | --- | --- | --- | --- | --- | --- | --- | --- | --- | --- | --- | --- | --- | --- | --- | --- | --- |
| TTACCAAGGTGAGCTGAGGTCGTGGATCCAACTC | 1.09 | 0.85 | -0.734 | 0.827 | -1.47 | 2.1 | 0.337 | 0.913 | 0.0501 | 0.449 | 1.07 | 2.05 | -0.299 | -0.109 | -0.369 | 3.77 | -0.246 | 2.49 | -0.727 | 1.94 |
| CGTCCAAGGTCAATGCTAGGTCAGTGAGAGCATT | 6.44 | 5.68 | 2.93 | 4.16 | 0.966 | 5.13 | 4.1 | 4.72 | 2.14 | 3.48 | 3.49 | 4.04 | 0.572 | -0.0566 | 6.21 | 5.05 | 2.93 | 6.05 | 1.51 | 5.23 |
| GCATATAGGTAATGCAAGGTGAAAGTCCGATTGT | 0.366 | 1.83 | -0.0493 | 0.568 | -0.489 | 1.74 | 1.05 | 1.15 | 0.286 | 0.74 | 4.12 | 3.49 | 0.246 | 0.658 | 0.642 | 0.573 | 0.208 | 1.73 | 0.262 | 0.407 |
| TCATATAGGTAAACAGGTTAAAGTCCGTAAGTTA | 0.775 | 1.24 | 0.749 | 1.34 | 0.393 | 2.69 | 2.85 | 3.9 | 4.25 | 3.91 | 4.76 | 4.3 | 1.02 | 1.02 | 1.31 | 1.29 | 0.911 | 1.79 | 1.77 | 0.998 |
| TCATATAGTTAAAAGGTGAAAGTCGGTGTGGTAA | 1.74 | 1.98 | 0.272 | 1.98 | 0.21 | 3.42 | 3.17 | 5.23 | 5.04 | 5.39 | 3.12 | 2.36 | 1.13 | 0.7 | 2.01 | 1.38 | 0.951 | 2.72 | 2.03 | 2.02 |
| GCTGCTAGGTCCACTGATGGTCAGCTAAAGCTCG | -0.489 | -0.3 | -0.698 | -0.586 | -0.746 | -0.509 | -0.592 | -0.813 | -0.963 | -0.946 | 0.0704 | -0.423 | -1.19 | -1.02 | -1.01 | -0.525 | -1.03 | -0.598 | -1.55 | 0.403 |
| GCAGACAGGTGAAACGCAGGCAACTCAGGGTGGC | -0.553 | -0.232 | -0.806 | -0.499 | -1.09 | 0.513 | 0.448 | -0.314 | -0.566 | -0.565 | 0.648 | 0.278 | -0.31 | -0.728 | -0.411 | -0.21 | -0.499 | 0.0177 | -0.602 | 0.594 |
| CAAACTAGGTCTAGGTCAAAGTCGGTTTGTGCCA | 1.86 | 2.04 | 1.3 | 1.73 | 0.0723 | 3.34 | 2.95 | 3.82 | 1.2 | 3.03 | 4.21 | 4.82 | 0.191 | 0.991 | 1.41 | 1.7 | 0.0565 | 2.06 | -0.42 | 2.67 |
| TCGCGTAGGTTAGGGGCATTCAGAATGGCGTCGA | 0.432 | 0.41 | -0.522 | 0.996 | 0.176 | 1.04 | -0.162 | 1.01 | 1.38 | 1.41 | 0.918 | -0.148 | -0.436 | -0.621 | -0.168 | 0.489 | 0.0303 | 0.615 | -0.246 | 1.18 |
| CATACTAGGTCAAGGTCAAAGTCGGTTTGTGCCA | 6.62 | 5.81 | 5.27 | 4.77 | 1.99 | 5.6 | 8.52 | 7.01 | 5.63 | 6.93 | 7.56 | 7.98 | 3.58 | 0.96 | 5.3 | 5.33 | 2.51 | 5.37 | 2.9 | 4.96 |
| TCTATTAGTTGAAGGTCAACCGACGAGTCCGTTT | 3.86 | 4.66 | 4.55 | 3.9 | 1.95 | 3.95 | 1.56 | 3.57 | 3.89 | 3.78 | 2.82 | 2.45 | 1.21 | 0.836 | 3.86 | 4.22 | 2.78 | 4.4 | 3.23 | 4.02 |
| TGAATCAGGTTATAAGATCAGGGAACGTTGCAAA | 0.101 | 0.162 | -0.396 | 0.0988 | -0.425 | 0.709 | 0.475 | 0.863 | 0.155 | 0.477 | 0.57 | 1.03 | 1.01 | 0.775 | 2.15e-05 | -0.146 | -0.197 | -0.101 | 0.428 | 0.25 |
| ATATGTAGGTTACATCCGGGTCATTCGGGCTATG | 2.27 | 4.61 | 1.71 | 2.96 | 1.11 | 4.42 | 5.83 | 5.08 | 2.18 | 4.17 | 7.29 | 7.46 | 3.23 | 1.74 | 1.58 | 3.48 | 1.47 | 3.61 | 0.896 | 2.27 |
| TTGCCAAGGTGAAGGTCGTTGATCCCTCTGTAGA | 2.38 | 1.79 | -0.705 | 1.45 | -1.15 | 2.12 | 0.85 | 2.06 | 0.251 | 1.41 | 1.25 | 2.3 | -1.04 | -0.656 | 0.119 | 1.21 | -0.362 | 1.6 | -0.87 | 2.08 |
